The campaign covered roughly 5,500 compounds. About 2,000 (36%) were called active. Another 18% or so got no clear call; they are omitted. Rule as the data show it: active = normalized growth mostly below about 0.91 (no sharp cut-off); inconclusive = no clear call, values can overlap the other calls; inactive = mostly above about 0.92. The list shows a part of the results.
Experiment: chemical genetic growth profiling, strain panel (AID 1159580);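 also: tested at 20 µM; growth read once vehicle control cultures reached saturation at 30 °C; 1 = growth at the plate median or of vehicle wells; lower values mean less growth of the strain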
Details: growth OD
[1] = S. cerevisiae deletion strains, locus YAL013W, strain DEP1, hits give low values
[2] = S. cerevisiae deletion strains, locus YDR150W, strain NUM1, hits give low values
[3] = S. cerevisiae deletion strains, locus YJL095W, strain BCK1, hits give low values
[4] = S. cerevisiae deletion strains, locus YMR307W, strain GAS1, hits give low values
[5] = S. cerevisiae deletion strains, locus YPL241C, strain CIN2, hits give low values
[6] = S. cerevisiae deletion strains, locus YAL040C, strain CLN3, hits give low values
[7] = S. cerevisiae deletion strains, locus YDR363W, strain ESC2, hits give low values
[8] = S. cerevisiae deletion strains, locus YER002W, strain NOP16, hits give low values
[9] = S. cerevisiae deletion strains, locus YNL175C, strain NOP13, hits give low values
[10] = S. cerevisiae deletion strains, locus YNL197C, strain WHI3, hits give low values
[11] = S. cerevisiae deletion strains, locus YNL224C, strain SQS1, hits give low values
[12] = S. cerevisiae deletion strains, locus YOR083W, strain WHI5 (second series), hits give low values

Measured: normalized growth

CC1(C)C(=O)[C@@H]2O[C@@H]2[C@@]2(C)C1CC(=O)[C@]1(C)C2CC[C@@]2(C)[C@H](c3ccoc3)OC(=O)[C@H]3O[C@]321 (some centres undefined)
inactive: [1] 0.99 | S. cerevisiae deletion strains, locus YBR021W, strain FUR4, hits give low values 1.04 | S. cerevisiae deletion strains, locus YBR229C, strain ROT2, hits give low values 0.984 | S. cerevisiae deletion strains, locus YCL029C, strain bik1, hits give low values 0.976 | S. cerevisiae deletion strains, locus YDL035C, strain GPR1, hits give low values 0.992 | S. cerevisiae deletion strains, locus YDL074C, strain BRE1, hits give low values 0.955 | S. cerevisiae deletion strains, locus YDL101C, strain DUN1, hits give low values 0.978 | S. cerevisiae deletion strains, locus YDL134C, strain PPH21, hits give low values 0.967 | S. cerevisiae deletion strains, locus YDL185W, strain tfp1, hits give low values 0.951 | S. cerevisiae deletion strains, locus YDL192W, strain arf1, hits give low values 0.979 | S. cerevisiae deletion strains, locus YDR101C, strain arx1, hits give low values 0.985 | [2] 0.991 | S. cerevisiae deletion strains, locus YDR162C, strain NBP2, hits give low values 0.943 | S. cerevisiae deletion strains, locus YDR318W, strain mcm21, hits give low values 0.984 | S. cerevisiae deletion strains, locus YDR388W, hits give low values 0.985 | S. cerevisiae deletion strains, locus YDR502C, strain sam2, hits give low values 0.969 | S. cerevisiae deletion strains, locus YEL061C, strain CIN8, hits give low values 0.994 | S. cerevisiae deletion strains, locus YER110C, hits give low values 0.98 | S. cerevisiae deletion strains, locus YER155C, strain BEM2, hits give low values 0.994 | S. cerevisiae deletion strains, locus YER167W, strain BCK2, hits give low values 0.991 | S. cerevisiae deletion strains, locus YGL078C, strain dbp3, hits give low values 0.966 | S. cerevisiae deletion strains, locus YGL086W, strain mad1, hits give low values 0.995 | S. cerevisiae deletion strains, locus YGL248W, strain PDE1, hits give low values 0.949 | S. cerevisiae deletion strains, locus YGR135W, strain pre9, hits give low values 0.968 | S. cerevisiae deletion strains, locus YGR252W, strain gcn5, hits give low values 0.962 | S. cerevisiae deletion strains, locus YHR079C, strain IRE1 (second series), hits give low values 0.987 | S. cerevisiae deletion strains, locus YHR094C, strain hxt1, hits give low values 0.981 | S. cerevisiae deletion strains, locus YHR129C, strain ARP1, hits give low values 0.988 | S. cerevisiae deletion strains, locus YHR200W, strain rpn10, hits give low values 0.988 | S. cerevisiae deletion strains, locus YIL066C, strain RNR3, hits give low values 0.987 | S. cerevisiae deletion strains, locus YIL073C, strain SPO22, hits give low values 0.96 | S. cerevisiae deletion strains, locus YIL125W, strain kgd1, hits give low values 0.943 | S. cerevisiae deletion strains, locus YIR030C, strain dcg1, hits give low values 0.975 | [3] 0.946 | S. cerevisiae deletion strains, locus YJL134W, strain LCB3, hits give low values 0.988 | S. cerevisiae deletion strains, locus YJL168C, strain set2, hits give low values 0.989 | S. cerevisiae deletion strains, locus YJL187C, strain SWE1 (second series), hits give low values 0.977 | S. cerevisiae deletion strains, locus YJR043C, strain POL32, hits give low values 0.991 | S. cerevisiae deletion strains, locus YKL009W, strain mrt4, hits give low values 0.971 | S. cerevisiae deletion strains, locus YKL068W, hits give low values 0.973 | S. cerevisiae deletion strains, locus YKL085W, strain MDH1 (second series), hits give low values 0.981 | S. cerevisiae deletion strains, locus YKL085W, strain MDH1, hits give low values 0.981 | S. cerevisiae deletion strains, locus YKR001C, strain vps1, hits give low values 0.957 | S. cerevisiae deletion strains, locus YLR039C, strain RIC1, hits give low values 0.951 | S. cerevisiae deletion strains, locus YLR058C, strain SHM2, hits give low values 0.988 | S. cerevisiae deletion strains, locus YLR102C, strain apc9, hits give low values 0.975 | S. cerevisiae deletion strains, locus YLR262C, strain YPT6, hits give low values 0.912 | S. cerevisiae deletion strains, locus YLR268W, strain sec22, hits give low values 0.997 | S. cerevisiae deletion strains, locus YLR330W, strain CHS5, hits give low values 0.99 | S. cerevisiae deletion strains, locus YLR342W, strain FKS1 (second series), hits give low values 1.03 | S. cerevisiae deletion strains, locus YLR371W, strain rom2, hits give low values 0.962 | S. cerevisiae deletion strains, locus YLR418C, strain cdc73, hits give low values 0.904 | S. cerevisiae deletion strains, locus YML016C, strain PPZ1, hits give low values 0.984 | S. cerevisiae deletion strains, locus YML032C, strain rad52, hits give low values 0.992 | S. cerevisiae deletion strains, locus YML124C, strain tub3, hits give low values 0.97 | S. cerevisiae deletion strains, locus YMR078C, strain ctf18, hits give low values 0.955 | S. cerevisiae deletion strains, locus YMR223W, strain ubp8, hits give low values 0.973 | [4] 1.05 | S. cerevisiae deletion strains, locus YNL067W, strain RPL9B, hits give low values 0.957 | S. cerevisiae deletion strains, locus YNL233W, strain BNI4, hits give low values 0.964 | S. cerevisiae deletion strains, locus YNL250W, strain rad50, hits give low values 0.96 | S. cerevisiae deletion strains, locus YNL271C, strain bni1, hits give low values 0.973 | S. cerevisiae deletion strains, locus YNL298W, strain CLA4, hits give low values 0.967 | S. cerevisiae deletion strains, locus YNL307C, strain MCK1, hits give low values 0.982 | S. cerevisiae deletion strains, locus YNR052C, strain pop2, hits give low values 0.977 | S. cerevisiae deletion strains, locus YOL006C, strain TOP1, hits give low values 0.895 | S. cerevisiae deletion strains, locus YOL012C, strain htz1 0.769 | S. cerevisiae deletion strains, locus YOL147C, strain pex11, hits give low values 0.988 | S. cerevisiae deletion strains, locus YOR061W, strain CKA2, hits give low values 0.977 | S. cerevisiae deletion strains, locus YOR069W, strain VPS5, hits give low values 0.985 | S. cerevisiae deletion strains, locus YOR136W, strain idh2, hits give low values 0.995 | S. cerevisiae deletion strains, locus YOR144C, strain elg1, hits give low values 0.983 | S. cerevisiae deletion strains, locus YOR184W, strain ser1, hits give low values 0.982 | S. cerevisiae deletion strains, locus YOR316C, strain cot1, hits give low values 0.973 | [5] 0.977 | S. cerevisiae deletion strains, locus YPR119W, strain clb2, hits give low values 0.986 | S. cerevisiae deletion strains, locus YPR141C, strain kar3, hits give low values 0.964 | S. cerevisiae deletion strains, locus YPR163C, strain tif3, hits give low values 0.995 | S. cerevisiae deletion strains, locus YPR167C, strain met16, hits give low values 0.985 | S. cerevisiae deletion strains, strain wtn01, hits give low values 0.978 | S. cerevisiae strains, strain wild type, hits give low values 1.01

Cc1nc(N=Nc2ccc(S(=O)(=O)O)cc2S(=O)(=O)O)c(COP(=O)(O)O)c(C=O)c1O
inactive: [6] 1 | S. cerevisiae deletion strains, locus YCL061C, strain MRC1 (second series), hits give low values 1 | [2] 1.01 | [7] 1.01 | [8] 0.993 | S. cerevisiae deletion strains, locus YGR229C, strain SMI1, hits give low values 1.02 | [4] 0.998 | S. cerevisiae deletion strains, locus YNL128W, strain TEP1, hits give low values 1.02 | [9] 1 | [10] 1.01 | [11] 1.01 | [12] 1.01 | S. cerevisiae deletion strains, locus YPL055C, strain LGE1, hits give low values 1 | [5] 0.997

CC(C)C1C2CCC(C2)C1N (centres undefined)
inactive: [1] 1.01 | [6] 0.976 | [2] 0.985 | [7] 1.02 | [8] 1 | S. cerevisiae deletion strains, locus YGR078C, strain PAC10, hits give low values 1.02 | S. cerevisiae deletion strains, locus YNL153C, strain GIM3, hits give low values 1.03 | [9] 1.02 | [10] 1 | [11] 1.03 | [12] 1.01

O1[As]2O[As]3O[As]1O[As](O2)O3
inactive: S. cerevisiae deletion strains, locus YHR030C, strain SLT2, hits give low values 0.959 | S. cerevisiae deletion strains, locus YHR079C, strain IRE1, hits give low values 0.974 | [3] 0.983 | S. cerevisiae deletion strains, locus YJR066W, strain TOR1, hits give low values 0.961 | S. cerevisiae deletion strains, locus YLR113W, strain HOG1, hits give low values 1.05 | S. cerevisiae deletion strains, locus YNL183C, strain NPR1, hits give low values 0.927 | S. cerevisiae deletion strains, locus YOR231W, strain MKK1, hits give low values 0.973 | S. cerevisiae deletion strains, locus YPL256C, strain CLN2, hits give low values 0.98

Source: PubChem BioAssay AID1159580 (chemical genetic matrix, 2015)
